Source: PubChem BioAssay (Sanford-Burnham Center for Chemical Genomics)
Only some compounds are listed: those with a hit (about 28% of all), similar ones and a draw of the others.
CD11b adhes inh – inhibitors of human CD11b/CD18 binding to fibrinogen | K562 CD11b/CD18 adhesion to fibrinogen, ATPlite luminescence; Mn2+ added to activate the integrin | inhibition, % at 10 µM | 0.54% of 93,000 active | P05107+P11215;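 active means primary inhibition of 50% or more at 10 µM, then 40% or more on retest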
CYP2C9 inh – human CYP2C9 inhibition; P11712; CYP2C9 Supersomes, luciferin-H conversion, luminescence; inhibition, % at 5 µM; 20% of 96,000 active;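 active means blocking of liver enzyme CYP2C9 beyond about 50% at 5 µM, limit read from the data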
CYP2C19 inh – blocks human cytochrome P450 2C19; P33261; CYP2C19 Supersomes, luciferin-H EGE luminescence, 30 min; inhibition, % at 5 µM; 21% of 96,000 active; AID 778;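 active means CYP2C19 inhibition above a set limit at 5 µM in the primary screen, cut at about 50% in these data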;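 further: plate controls were negative control wells for no effect and 2.5 mM tranylcypromine positive control for full effect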
Target sequence (P33261 whole entry, looked up): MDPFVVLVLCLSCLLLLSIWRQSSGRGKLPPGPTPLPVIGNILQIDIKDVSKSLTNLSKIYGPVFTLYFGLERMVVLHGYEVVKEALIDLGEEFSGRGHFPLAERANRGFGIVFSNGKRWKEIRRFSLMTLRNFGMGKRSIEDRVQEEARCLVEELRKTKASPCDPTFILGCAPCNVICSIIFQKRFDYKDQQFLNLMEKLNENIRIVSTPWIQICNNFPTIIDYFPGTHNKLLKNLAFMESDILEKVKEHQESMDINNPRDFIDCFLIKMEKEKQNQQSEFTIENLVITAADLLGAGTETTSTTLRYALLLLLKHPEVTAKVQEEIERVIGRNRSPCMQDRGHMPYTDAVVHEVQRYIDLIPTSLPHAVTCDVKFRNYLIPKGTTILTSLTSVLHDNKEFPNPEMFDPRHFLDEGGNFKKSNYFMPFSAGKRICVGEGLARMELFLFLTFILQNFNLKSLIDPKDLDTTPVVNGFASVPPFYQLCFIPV
CD11b adhes enh – enhancers of human CD11b/CD18 binding to fibrinogen; 0.07% of 93,000 active; P05107+P11215; K562 CD11b/CD18 adhesion to fibrinogen, ATPlite luminescence; activation, % at 10 µM;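 active means 10 µM primary screen giving 50% or more activity, confirmed by 40% or more on retest at that dose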
CYP2C19 activ – activators of human cytochrome P450 2C19; P33261; recombinant CYP2C19, luciferin-H EGE luminescence; hits give high values; 0 = fully inhibited enzyme, 1 = untreated enzyme; activation factor at 5 µM; 96,000 tested, under 10 active;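 active means activation factor of at least 2 at 5 µM in the primary screen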;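 further: 0 = wells with 2.5 mM tranylcypromine and 1 = vehicle-only wells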
CYP2C9 act – activators of human CYP2C9. P11712. recombinant CYP2C9, luciferin-H conversion, luminescence; hits give high values; factor 1 = untreated enzyme, 0 = blocked. activation factor at 5 µM. 1.4% of 96,000 active. AID 1024;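 active means activation factor of 2 or more for CYP2C9 at a 5 µM dose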;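 further: 0 = sulfaphenazole-blocked wells and 1 = vehicle-only wells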
An asterisk follows results filed as active; . = no result shown.

SMILES	CD11b adhes inh	CYP2C9 inh	CYP2C19 inh	CD11b adhes enh	CYP2C19 activ	CYP2C9 act
COc1ccc(C2Nc3ccccc3C(=O)N2c2ccc(C)cc2)cc1Cn1nc(C)c([N+](=O)[O-])c1C (centres undefined)	8	92*	53*	-5	0.5	0.1
CC1(C)Cc2nc3nc(SCC(=O)NCCc4ccccc4)n(-c4ccccc4)c(=O)c3cc2CO1	.	7	-8	.	1.1	0.9
O=C(OCCNc1ncc(C(F)(F)F)cc1Cl)c1ccc(S(=O)(=O)N2CCOCC2)cc1	0	27	69*	2	0.3	0.7
Cc1cc(SC(C)C(=O)Nc2c(C)n(C)n(-c3ccccc3)c2=O)nc2ccccc12 (centres undefined)	.	-3	78*	.	0.2	1
N#CC1=C(SCC(=O)Nc2cccc3cccnc23)NC(=O)C(C#N)C12CCCCC2 (centres undefined)	47	91*	78*	-9	0.2	0.1
COc1ccc2c(c1)c(CC(=O)Nc1ccc(C)cc1)c(C)n2C(=O)c1ccc(Cl)cc1	5	89*	69*	-3	0.3	0.1
CCc1nc(SCC(=O)N2CCCc3ccccc32)c2oc3ccccc3c2n1	1	74*	39	7	0.6	0.3
Cc1ccc(S(=O)(=O)c2c(C)nn(C(C)(C)C)c2OC(=O)C2CCCC2)cc1	13	61*	37	3	0.6	0.4
O=C(Cn1nc(Cc2cccnc2)c2ccccc2c1=O)N1CCN(C(=O)c2ccco2)CC1	-10	50	8	0	0.9	0.5
CN(C)c1ccc(C(=O)OCC(=O)NCC2CCCO2)cc1 (centres undefined)	0	-48	83*	-2	0.2	1.5
COc1cccc(/C=N/n2cnnc2)c1OCc1ccccc1	12	44	41	-1	0.6	0.6
COc1ccc(/C=N/NC(=O)c2cccnc2)cc1CSc1nc2ccccc2s1	-22	.	.	0	.	.
Cc1ccccc1NS(=O)(=O)c1ccc(N2CCCC2=O)cc1	1	30	30	1	0.7	0.7
COC(=O)CSc1nc(C)c(Oc2ccccc2)c(=O)[nH]1	-5	-9	64*	-2	0.4	1.1
Cc1snc(S(=O)(=O)Cc2ccccc2Cl)c1C#N	-3	4	38	-2	0.6	1
CCN(CC(=O)NCCc1ccc(S(N)(=O)=O)cc1)Cc1nc2cc(OC)c(OC)cc2c(=O)[nH]1	16	-19	-1	-8	1	1.2
Cn1ncc2cc(NC(=S)NC(=O)c3ccccc3)ccc21	.	-8	47	.	0.5	1.1
CCCCN(CCCC)S(=O)(=O)c1ccc(C(=O)Nc2nnc(CSC)o2)cc1	-4	5	-11	-2	1.1	0.9
CCOC(=O)C1=C(c2ccccc2)N=C2SCC(=O)N2C1c1ccc2c(c1)OCO2 (centres undefined)	-3	-4	10	1	0.9	1
CCCCOc1ccc(NC(=O)C(=O)NCCC2=CCCCC2)cc1	-8	-12	-3	5	1	1.1
O=c1oc(-c2cccs2)nc2sc3c(c12)CCCC3	-20	64*	20	-2	0.8	0.4
CSc1nccc(Nc2ccccc2)c1C#N	-2	69*	59*	2	0.4	0.3
COC(=O)[C@H](C)NC(=O)NC1CCN(Cc2ccccc2)CC1	2	4	0	1	1	1
O=C(Nc1cccnc1)c1ccc(S(=O)(=O)N2CCCCCC2)cc1	-3	73*	62*	3	0.4	0.3
Clc1ccc(/C=C/c2nc3ccccc3[nH]2)cc1	.	15	36	.	0.6	0.8
CC(=O)c1cc(-c2ccccc2)n(CC(=O)NCc2cccs2)c1C	2	41	88*	0	0.1	0.6
O=C(O)c1ccc(-c2ccccc2)[nH]1	-10	-56	72*	-3	0.3	1.6
O=C(CSc1nnc(-c2ccco2)o1)NC1CCCCC1	-7	10	55*	-3	0.4	0.9
